# The panel holds about 83,000 compounds, 20% with a hit somewhere; the sample as a whole holds those more often.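 The endpoint reported here, percent growth, reads 100 for growth as untreated, 0 for no net growth and -100 for all cells dead.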 A number with no mark means an inactive call. Activity calls are given as the source filed them. How the source made its calls: active means growth percent below 10; inactive means the rest.
# Experiments:
# Assay in all cases: NCI-60 one-dose screen, 48 h (100 = growth as untreated, 0 = no growth, -100 = all killed)
# Conditions in all cases: 10 µM
# NCI-H23 lung = test system: NCI-H23 lung
# NCI-H226 lung = test system: NCI-H226 lung
# HOP-62 NSCLC = test system: HOP-62 NSCLC
# NCI-H460 lung = test system: NCI-H460 lung
# HOP-92 NSCLC = test system: HOP-92 NSCLC
# NCI-H522 lung = test system: NCI-H522 lung
# A549/ATCC NSCLC = test system: A549/ATCC NSCLC
# 786-0 renal = test system: 786-0 renal
# COLO 205 colon = test system: COLO 205 colon
SMILES,growth (NCI-H23 lung),growth (NCI-H226 lung),growth (HOP-62 NSCLC),growth (NCI-H460 lung),growth (HOP-92 NSCLC),growth (NCI-H522 lung),growth (A549/ATCC NSCLC),growth (786-0 renal),growth (COLO 205 colon)
O=S(=O)(Oc1ccc(-c2ccc3sccc3c2)cc1)c1ccc(F)cc1,87.6%,94.5%,111%,103%,105%,87.7%,94%,96.3%,111%
CC[C@@H](C(=O)[C@@H](C)[C@@H](O)[C@H](C)[C@@H]1O[C@@H]([C@@H](CC)C(=O)N(CC)CC)CC[C@@H]1C)C1O[C@]2(C=CC(=O)[C@]3(CC[C@@](C)([C@H]4CC[C@](O)(CC)[C@H](C)O4)O3)O2)[C@H](C)C[C@@H]1C (some centres not stated),20%,13.4%,31.7%,18.5%,-17.2% (active),8.58% (active),28.3%,34.6%,12.2%
CC[C@@H](C(=O)[C@H](C)[C@H](O)[C@@H](C)[C@H]1O[C@H]([C@@H](CC)C(=O)N(CC)CC)CC[C@H]1C)C1O[C@]2(C=C[C@@H](O)[C@]3(CC[C@@](C)([C@H]4CC[C@](O)(CC)[C@H](C)O4)O3)O2)[C@H](C)C[C@@H]1C (some centres not stated),18.6%,7.49% (active),16.7%,12.5%,-26.2% (active),5.16% (active),20.9%,33.5%,-20.2% (active)
Clc1ccc(C2=NN=C3C(Cc4ccccc4)=Nc4ccccc4N3C2)cc1,90%,92.8%,83.3%,86.8%,87.4%,38.4%,96.6%,64.1%,105%
COc1ccc(/C(C#N)=C/c2ccccc2OC)cc1,41.7%,64.8%,44.7%,20.9%,74.4%,5.02% (active),36.2%,52.4%,14.2%
COc1cccc(N=Nc2cccc(OC)c2)c1,86.4%,90.5%,82.6%,103%,84%,73%,83.9%,91.3%,107%
O=C(CC(CC(=O)c1ccccc1)c1ccccc1O)c1ccccc1,92.8%,87.8%,85.8%,93%,88.9%,89.3%,93%,96.5%,106%
CCOc1ccccc1/C=N/N1CCCCCC1,89.3%,88.2%,97.3%,107%,86.9%,102%,117%,119%,108%
COc1ccc(-c2n[nH]nc2-c2cc(OC)c(OC)c(OC)c2)cc1,10.8%,63.2%,46.2%,2.7% (active),-1.89% (active),-24.5% (active),20.4%,16.9%,-18.5% (active)
CCOC(=O)c1cc(C(=O)c2cc(OC)cc(OC)c2)n2ncc3ccccc3c12,41.9%,59.1%,42.6%,7.07% (active),32.4%,2.64% (active),17.9%,5.34% (active),19.1%
CC(C)(C)OC(=O)N1CCc2c(sc3ncnc(N/N=C/c4cccc(Br)c4)c23)C1,55.3%,67.3%,45.1%,20.9%,75.6%,34.2%,45.7%,50.7%,13.1%
COc1cc(/C=C2\CCCC3=C2N=C2SC(C)=CN2C3c2cc(OC)c(OC)c(OC)c2)cc(OC)c1OC (configuration not stated),-30.4% (active),-56.7% (active),-19.6% (active),1.37% (active),55.4%,-21.8% (active),-23.4% (active),-18.1% (active),-71% (active)
O=C(Nc1nc(-c2ccccc2)nc2c1sc(=S)n2-c1ccccc1)C(F)(F)F,89.9%,90.3%,101%,99.3%,81.4%,86.6%,74.9%,98.9%,115%
O=C1c2ccccc2C(=O)c2c1ccc1c(=O)n(-c3ccccc3C(F)(F)F)nnc21,3.9% (active),35.9%,23.8%,5.82% (active),37.1%,16.7%,13.1%,60.5%,8.51% (active)
O=C1c2ccccc2C(=O)N1CCCCNc1ccccc1,104%,91.7%,122%,89.3%,106%,101%,78.2%,63.7%,114%
CN(C)CCCOc1ccc(NC2=C(Cl)C(=O)C(Nc3ccc(OCCCN(C)C)cc3)=C(Cl)C2=O)cc1,-72% (active),-84.1% (active),-98.2% (active),-65.7% (active),-74.9% (active),-75.2% (active),-56.2% (active),-50% (active),-74.3% (active)
O=C(O)COc1c(Cl)cc([N+](=O)[O-])cc1Cl,99%,96.4%,88.8%,109%,78.5%,76.8%,81.7%,88.6%,102%
COc1cc2cc(Oc3ccc(NC(=O)Nc4ccc(Cl)c(C(F)(F)F)c4)cc3)c(C)nc2cc1OC,3.46% (active),4.49% (active),-50.9% (active),-19.8% (active),-22.3% (active),-43.6% (active),-17.2% (active),-21.1% (active),-49.5% (active)
COc1cc(NC(=O)Nc2cnc(Nc3ccc(N4CCOCC4)cc3)nc2Oc2cccc(OC)c2)cc(OC)c1,61.3%,7.06% (active),32.1%,23.9%,4.67% (active),27.5%,23.4%,-25.6% (active),46.2%
C[C@@H](C[C@H](CCO)c1ccccc1)c1ccc2ccccc2c1,-65.1% (active),-65.7% (active),-55% (active),-48.5% (active),-95.6% (active),-53.9% (active),-81.4% (active),-90.6% (active),-86.9% (active)
COc1cc2c(Nc3ccc(S(N)(=O)=O)cc3)ncnc2c(OC)c1OC,96.7%,84.9%,92.3%,105%,85.9%,89.4%,102%,121%,89.2%
COc1ccc(C2=Cn3c(CCC(=O)c4nc5ccccc5[nH]4)nnc3SC2)cc1,94.5%,89.3%,93.7%,101%,77.5%,98.6%,106%,104%,123%
COc1cc2cc(Oc3ccc(NC(=O)Nc4ccc(C(F)(F)F)cc4)cc3)c(C)nc2cc1OC,79.3%,20.9%,18.8%,42.8%,56.3%,63.2%,32.4%,74.9%,40.4%
CCN(CC)CCOc1cccc2c1C(=O)c1cccc(OCCN(CC)CC)c1C2=O,42.2%,36.6%,37%,13.9%,36.5%,42.8%,17.5%,38.6%,6.57% (active)
Cc1c[nH]c(=O)n(Cc2nnc(CCC(=O)c3nc4ccccc4[nH]3)o2)c1=O,36.9%,31.7%,17.7%,9.27% (active),53.2%,12.7%,21.1%,28.7%,-32.7% (active)
CCC(C)[C@H](NC(C)=O)C(=O)N[C@@H](CCCNC(=N)N)C(=O)N[C@@H](CCCCN)C(=O)N[C@@H](CC1CCC(O)CC1)C(=O)NC(C(=O)N[C@@H](CCSC)C(=O)N[C@@H](CCCNC(=N)N)C(=O)N[C@@]1(C)CCC/C=C\CCC[C@@](C)(C(=O)NC(C(=O)N[C@@H](CCC(=O)O)C(=O)N[C@@H](CC(C)C)C(=O)N[C@H](C(=O)N[C@@H](CCC(=O)O)C(N)=O)C(C)C)[C@@H](C)O)NC(=O)[C@H](CCC(N)=O)NC(=O)[C@H](CC(C)C)NC(=O)[C@H](CC(C)C)NC1=O)[C@@H](C)O (some centres not stated),106%,108%,108%,103%,103%,102%,96.3%,98.7%,89.9%
O=C(/C=C/C=C/c1c(C2CC2)nc2ccccc2c1-c1ccc(F)cc1)c1cccs1,20.7%,-53.6% (active),24.2%,-7.38% (active),9.27% (active),2.39% (active),20.6%,19.6%,-55% (active)
O=C(CN1CCN(C(=O)c2ccccc2)CC1)Nc1ccccc1SCc1ccccc1,79%,81.5%,89.6%,96.8%,71.4%,50.9%,83.4%,79.3%,82.3%

# From PubChem BioAssay (NCI)
